MITF inh – inhibitors of human MITF. O75030. AlphaScreen MITF homodimerization, bead proximity signal. inhibition, % at 2.6 µM. 650,000 tested, 0.91% active. AID 1259374; in the data active means inhibition above about 50%;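 further: 0% = vehicle wells with protein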
Target sequence (O75030 whole entry, looked up): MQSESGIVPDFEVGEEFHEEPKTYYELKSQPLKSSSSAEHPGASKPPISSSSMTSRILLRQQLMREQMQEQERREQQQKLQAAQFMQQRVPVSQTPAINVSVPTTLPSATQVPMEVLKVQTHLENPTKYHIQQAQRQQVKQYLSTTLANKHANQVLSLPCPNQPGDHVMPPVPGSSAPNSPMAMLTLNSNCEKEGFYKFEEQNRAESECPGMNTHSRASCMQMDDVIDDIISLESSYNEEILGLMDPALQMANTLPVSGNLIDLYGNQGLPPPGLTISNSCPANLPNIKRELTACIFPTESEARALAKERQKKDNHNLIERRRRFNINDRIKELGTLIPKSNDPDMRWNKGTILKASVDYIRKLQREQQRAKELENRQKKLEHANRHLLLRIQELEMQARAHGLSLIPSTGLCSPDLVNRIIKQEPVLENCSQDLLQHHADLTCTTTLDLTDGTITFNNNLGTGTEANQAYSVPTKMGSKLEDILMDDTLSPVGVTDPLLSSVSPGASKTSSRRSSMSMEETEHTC
FBW7 activator – activators of human E3 ligase FBW7 | 650,000 tested, 0.13% active | AlphaScreen FBW7–phospho-cyclin E peptide binding, activator screen | AID 1259310 | normalized activity (activation), % at 26.1 µM | Q969H0; in the data active means normalized activity above about 1.9%;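 further: purified mutant Fbw7 with reduced substrate affinity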
GPR151 activ – activates the human receptor GPR151; AID 1508602; activation, % at 11.2 µM; Q8TDV0; 650,000 tested, 1% active; PathHunter beta-arrestin GPR151 cells, luminescence; in the data active means activation above about 4.9%;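 further: 0% = median of compound wells and 100% = cells with positive control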
TEAD-YAP block – TEAD-YAP interaction inhibition; HEK-TIYL cells, TEAD-Gal4/YAP UAS-luciferase luminescence; AID 1259422; inhibition, % at 9.12 µM; 640,000 tested, 1.4% active; in the data active means inhibition above about 32%;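 further: 0% = median of test compound wells and 100% = reference inhibitor wells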
Starred values were filed as active, the others as inactive. In the library only some 3.5% were active in any assay of this set; here they are far more common.

How did CCOc1ccc(S(=O)(=O)Nc2cc(OC)ccc2OC)cc1 do in these assays?
MITF inh: 14; FBW7 activator: 1; GPR151 activ: -2; TEAD-YAP block: 63*

What do the screens show for `NC1CCN(Cc2cccc(F)c2)CC1`?
MITF inh: -13; FBW7 activator: 0; GPR151 activ: 0; TEAD-YAP block: -2

How did Cc1ccc2nc(-c3cccc(-c4nc5ccc(C)cc5o4)c3)oc2c1 do in these assays?
MITF inh: -11; FBW7 activator: 0; GPR151 activ: 0; TEAD-YAP block: -46

How did COc1cc(NC(=O)C2COc3ccccc3O2)ccc1-c1cn[nH]c1 (stereo not given) do in these assays?
MITF inh: 14; FBW7 activator: 0; GPR151 activ: -1; TEAD-YAP block: -28

Results for NC(=O)c1ccsc1NC(=O)/C=C/c1cccs1 ?
MITF inh: 3; FBW7 activator: 0; GPR151 activ: -12; TEAD-YAP block: 64*

How did COCCCNC(=O)c1ccc2c(c1)ncn2C1CCCCC1 do in these assays?
MITF inh: -3; FBW7 activator: 0; GPR151 activ: 2; TEAD-YAP block: -7

What do the screens show for `Cc1c(C(=O)NCc2cccnc2)oc2ccc3c(c12)C(=O)CC1(CCCC1)O3`?
MITF inh: 5; FBW7 activator: 0; GPR151 activ: 0; TEAD-YAP block: 40*

How did COc1ccc(CC(=O)NCC2CCCN(Cc3ccc4nonc4c3)C2)cc1 (stereo not given) do in these assays?
MITF inh: -8; FBW7 activator: 0; GPR151 activ: 0; TEAD-YAP block: -9

How did O=C(O)C1CCCN1C(=O)/C=C/c1ccco1 (stereo not given) do in these assays?
MITF inh: 10; FBW7 activator: 0; GPR151 activ: -2; TEAD-YAP block: -6

What do the screens show for `COc1ccccc1/C=C1/SC(=S)N(CCCCCC(=O)O)C1=O`?
MITF inh: 2; FBW7 activator: 0; GPR151 activ: -1; TEAD-YAP block: 58*

How did Cc1cc(Nc2ccc(N3CCOCC3)cc2)nc(Nc2nc3ccccc3n2C)n1 do in these assays?
MITF inh: 7; FBW7 activator: 0; GPR151 activ: 1; TEAD-YAP block: 42*

How did Oc1ccc(CCNc2nc(Nc3cnccn3)nc3c2ncn3C2CCCCC2)cc1 do in these assays?
MITF inh: -7; FBW7 activator: 0; GPR151 activ: 0; TEAD-YAP block: 40*

How did O=C(CSc1n[nH]c(/C=C/c2ccc(F)cc2)n1)Nc1cc(C(=O)O)cc([N+](=O)[O-])c1 do in these assays?
MITF inh: 9; FBW7 activator: 1; GPR151 activ: -6; TEAD-YAP block: 69*

How did CCOc1ccc(Nc2nc(-c3ccc([N+](=O)[O-])cc3)nc3ccccc23)cc1 do in these assays?
MITF inh: -9; FBW7 activator: 0; GPR151 activ: -1; TEAD-YAP block: 3

What do the screens show for `O=C1C(Cl)=C(N2CCOCC2)C(=O)N1c1cccc(Cl)c1Cl`?
MITF inh: 20; FBW7 activator: 0; GPR151 activ: 1; TEAD-YAP block: 16

How did N/C(=N\O)c1ccc(NC(=O)c2ccccn2)cc1 do in these assays?
MITF inh: 3; FBW7 activator: 0; GPR151 activ: -5; TEAD-YAP block: 32*

What do the screens show for `Cc1ncc(CO)c(/C=N/NC(=O)c2ccccc2O)c1O`?
MITF inh: 49; FBW7 activator: -2; GPR151 activ: 3; TEAD-YAP block: -3

Results for COc1ccc(CCNc2nc(Nc3cnccn3)nc3c2ncn3C(C)C)cc1 ?
MITF inh: 2; FBW7 activator: 0; GPR151 activ: 1; TEAD-YAP block: 36*

How did OC(COc1ccccc1)CN1C2=NCCN2c2ccccc21 (stereo not given) do in these assays?
MITF inh: -8; FBW7 activator: 0; GPR151 activ: 0; TEAD-YAP block: -2

What do the screens show for `Nc1nnc(SCc2cc(=O)oc3ccc4ccccc4c23)s1`?
MITF inh: 2; FBW7 activator: 0; GPR151 activ: 1; TEAD-YAP block: 7

What do the screens show for `NC(=O)CSc1nnc(SCC(N)=O)s1`?
MITF inh: 3; FBW7 activator: 0; GPR151 activ: -1; TEAD-YAP block: 0

How did CCc1ccc(CN2CCC(C(=O)NC(C)C)CC2)cc1 do in these assays?
MITF inh: 34; FBW7 activator: 0; GPR151 activ: 0; TEAD-YAP block: 7

How did COC(=O)COc1ccc(NC(=O)c2ccc(C(C)(C)C)cc2)cc1 do in these assays?
MITF inh: -22; FBW7 activator: 0; GPR151 activ: -1; TEAD-YAP block: 43*

Results for O=C(Cc1ccc(F)cc1)Nc1cc(Nc2ccccc2CO)c(C(F)(F)F)cn1 ?
MITF inh: 3; FBW7 activator: 0; GPR151 activ: -2; TEAD-YAP block: 62*

How did N#Cc1cc2c(nc1SCC(=O)Nc1nc3ccccc3s1)CCC2 do in these assays?
MITF inh: 3; FBW7 activator: 0; GPR151 activ: 1; TEAD-YAP block: 90*

How did CN(C1=C(Cl)C(=O)N(c2ccc(I)cc2)C1=O)c1ccccc1 do in these assays?
MITF inh: 23; FBW7 activator: 0; GPR151 activ: 0; TEAD-YAP block: 56*

Results for O=C(NCC1CCCN(Cc2cccn2-c2ccccn2)C1)c1n[nH]c2ccccc12 (stereo not given) ?
MITF inh: 17; FBW7 activator: 0; GPR151 activ: 1; TEAD-YAP block: 70*

How did CCOC(=O)C1CCCN(c2cc(Nc3ccc4c(c3)OCCO4)c3c4c(onc24)-c2ccccc2C3=O)C1 (stereo not given) do in these assays?
MITF inh: 4; FBW7 activator: 0; GPR151 activ: 0; TEAD-YAP block: 38*

Results for O=C(N/N=C/c1c(O)ccc2ccccc12)c1[nH]ncc1Br ?
MITF inh: 26; FBW7 activator: -1; GPR151 activ: 0; TEAD-YAP block: 42*

Results for CCOc1ccc(NC(=O)c2ccc(F)c(S(=O)(=O)N3CCCc4ccccc43)c2)cc1 ?
MITF inh: 15; FBW7 activator: 1; GPR151 activ: 0; TEAD-YAP block: 43*

What do the screens show for `OC1CCN(c2cc(F)cc(-c3ccnc(Nc4ccc(-n5cnc(-c6ccccn6)n5)cc4)n3)c2)CC1`?
MITF inh: 3; FBW7 activator: 0; GPR151 activ: 1; TEAD-YAP block: 85*

What do the screens show for `N#Cc1c(NC(=O)c2cccs2)oc2cccnc12`?
MITF inh: 14; FBW7 activator: 0; GPR151 activ: 0; TEAD-YAP block: -3

How did COc1ccccc1C(NC(=O)c1cc(OC)c(OC)c(OC)c1)c1cc(Cl)c2cccnc2c1O (stereo not given) do in these assays?
MITF inh: 7; FBW7 activator: 0; GPR151 activ: 1; TEAD-YAP block: 1

What do the screens show for `Cc1ccc(NC(=S)c2ccccn2)cc1`?
MITF inh: 15; FBW7 activator: 0; GPR151 activ: -9; TEAD-YAP block: 51*

Results for CCCCNc1ncnc2ccc(Br)cc12 ?
MITF inh: -6; FBW7 activator: 0; GPR151 activ: 3; TEAD-YAP block: 45*

Results for Cc1ccc(S(=O)(=O)/N=C2/C=C(ON=C3C=CC(=O)C=C3)C(=O)c3ccccc32)cc1 ?
MITF inh: 7; FBW7 activator: 0; GPR151 activ: -2; TEAD-YAP block: 45*
